From PubChem BioAssay AID652065 (The Scripps Research Institute Molecular Screening Center, 2013) come the findings set out here.

Structures are written as SMILES. The campaign covered roughly 4,300 compounds. About 3,000 (70%) were called active.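 The calls were made as follows: active = inhibition above a per-plate cutoff, the mean inhibition of sample wells plus 3 SD (cut at about 35% in these data); inactive = the rest.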 So high a share suggests a set chosen from earlier hits. Only a sample is shown.

The assay in a line: small molecules binding CAG repeat RNA – biochemical, fluorescence, confirmation (AID 652065).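 Also: loss of TO-PRO-1 fluorescence as compound displaces dye from 1x1 AA loop RNA; 0% = DMSO only wells and 100% = 100 µM mitoxantrone.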 As to conditions: r(CAG) RNA repeat, TO-PRO-1 dye displacement fluorescence; at 3 µM; active compounds read high.
Regarding `Cc1ccc(C(C)C)c(OCCSc2nc3ccccc3n2CC(=O)O)c1`, the inhibition is 50.3% (active). Next, `Cc1ccc(C(=O)/C=C/Nc2ccc(S(=O)(=O)Nc3onc(C)c3C)cc2)cc1`: 62.5% (active).

In the case of `Cc1ccccc1-c1ccc2c(c1)O[C@@H](CN(C)Cc1ccc(C(=O)O)cc1)[C@@H](C)CN([C@H](C)CO)S2(=O)=O`, the inhibition was 58.3% (active). Next, `CN(C)S(=O)(=O)c1cccc(-c2nn(-c3ccccc3)cc2/C=C2\SC(=S)N(CC(=O)O)C2=O)c1`: 88.1% (active); `COc1ccc(-c2nc3ccc(Br)cn3c2Cc2ccc(C)cc2)cc1OC`: 9.11% (inactive). Next, `CC(C)c1ccc(CC(=O)N2CCC2(C)C(=O)NS(=O)(=O)c2ccc(C(C)(C)C)cc2)cc1` (centres undefined): 70.7% (active); `O=C(O)CCn1cc(/C=C/C(=O)c2ccc(Cl)cc2)c(-c2cccc(Br)c2)n1`: 86.2% (active). For `CC1(C(=O)NS(=O)(=O)c2ccccc2)CCN1C(=O)Cc1ccc(-c2ccccc2)cc1` (centres undefined), the inhibition is 34.1% (inactive). Next, `CC1(C(=O)NS(=O)(=O)c2ccc(C#N)cc2)CCN1C(=O)c1ccc(C2CCCCC2)cc1` (centres undefined): 51.7% (active); `COc1ccc(C(CNC(=O)c2cccc(S(=O)(=O)Nc3ccccc3Cl)c2)N2CCOCC2)cc1` (centres undefined): 63.9% (active); `COc1cc(C(=O)Nn2c(O)c(C3=c4ccccc4=NC3=O)sc2=S)ccc1O`: 14.6% (inactive). Next, `Cc1cc(C)c2nc(-c3cccnc3)cc(C(=O)Nc3ccc(S(=O)(=O)Nc4onc(C)c4C)cc3)c2c1`: 83.2% (active); `CC(C)=CCCC1(C)C=Cc2c(ccc3c2[nH]c2cc(O)c(C)cc23)O1` (centres undefined): 30.6% (inactive); `Cc1ccccc1S(=O)(=O)N1[C@@H](c2cccc(Cl)c2)C(C(=O)O)=CC[C@H]1c1ccc(Cl)cc1`: 83.1% (active). The same measure for `O=C(O)c1[nH]c2ccccc2c1C(c1cccc(O)c1)c1c(C(=O)O)[nH]c2ccccc12`: 38.5% (active). Consider `O=C(Nc1nncs1)c1ccccc1NS(=O)(=O)c1cccs1`, for which the inhibition was 30.2% (inactive). The same measure for `O=c1ccc2c(-c3ccccc3S(=O)(=O)O)c3ccc(O)c(O)c3oc-2c1O`: 91.4% (active). The same measure for `COc1cc(NC(=O)c2ccccc2NS(=O)(=O)c2ccc(Cl)s2)cc(OC)c1`: 82% (active); for `O=C(NC(=S)Nc1ccccc1C(=O)O)c1ccc(-c2ccc(Br)cc2)o1`: 82.7% (active).

Consider `NS(=O)(=O)c1ccc(N=Nc2c(O)[nH]c3ccc(Br)cc23)cc1`, for which the inhibition is 18.8% (inactive). Regarding `Cc1ccc(S(=O)(=O)N2[C@@H](c3ccc(Br)cc3)C(C(=O)O)=C[C@H]2CC2CCCC2)cc1`, the inhibition was 72.6% (active).

Consider `Cc1ccc(NC(=O)CC2S/C(=N/N=C3\CCCc4ccccc43)NC2=O)cc1` (centres undefined), for which the inhibition was 54.7% (active). On to `CCOC(=O)c1cc2cc(-c3c(C(=O)OCC)oc4cc(O)cc(O)c4c3=O)ccc2o1`, for which the inhibition was 40.4% (active).

For `Cc1cc(Br)cn2c(Cc3cccc(F)c3)c(-c3cccc(Br)c3)nc12`, the inhibition is 4.39% (inactive).

Consider `COc1ccccc1C1C(C#N)=C(N)Oc2c1c(-c1ccccc1)nn2-c1ccccc1` (centres undefined), for which the inhibition is 30% (inactive). In the case of `CN(C(=O)COC(=O)c1cc(-c2ccco2)nc2ccccc12)C1CCS(=O)(=O)C1` (centres undefined), the inhibition is 27.6% (inactive). The same measure for `O=C(N/N=C/c1cc(Cl)cc([N+](=O)[O-])c1O)C(O)(c1ccccc1)c1ccccc1`: 52.6% (active); for `CCOC(=O)c1csc(NC(=O)Nc2cccc(OC)c2)n1`: 29.9% (inactive); for `CC[C@@H](C)[C@H](NC(=O)CCc1c(C)c2cc3c4c(oc3c(C)c2oc1=O)CCCC4)C(=O)O`: 52.4% (active).

As for `CCOC(=O)C1Nc2ccc(C(F)(F)F)cc2C2C=CCC12` (centres undefined), the inhibition was 18.9% (inactive). The same measure for `COC(=O)c1sccc1NC(=O)CSc1ccccc1NS(=O)(=O)c1cc(Cl)ccc1Cl`: 73% (active). Next, `CCCOc1ccc(Cn2c(O)cc(=O)[nH]c2=O)cc1`: 18.4% (inactive); `O=C(NNc1c2ccccc2nc2ccccc12)c1cc2ccccc2cc1O`: 45.6% (active); `COc1ccc(C(=O)/C=C/c2ccc(-c3ccccc3)cc2)cc1CSCC(=O)O`: 85.1% (active). The same measure for `Cc1cc(C)cc(OCC(=O)Nc2cc(NC(=O)COc3cc(C)cc(C)c3)cc(C(=O)O)c2)c1`: 78.6% (active). As for `Cc1sc(NC(=O)c2ccc3ncsc3c2)c(C(N)=O)c1C`, the inhibition was 18.1% (inactive). The same measure for `Cn1c2ccccc2c2cc(/C=C(\NC(=O)c3ccccc3)C(=O)NCC(=O)O)ccc21`: 39.8% (active); for `N#Cc1c(-c2ccccc2)nc(SCc2ccc([N+](=O)[O-])cc2)[nH]c1=O`: 58.7% (active); for `COc1ccc(Br)cc1/C=N/Nc1ccc(S(=O)(=O)Nc2ccccc2C(=O)O)cc1[N+](=O)[O-]`: 93.4% (active). The same measure for `O=C(Nc1ccccc1)Nc1nc2ccccc2s1`: 13.2% (inactive). Next, `Cc1cc(C)cc(Oc2c(C(F)(F)F)oc3cc(OCC(=O)O)ccc3c2=O)c1`: 27.1% (inactive); `Cc1cc(N2C(=O)C(O)=C(C(=O)c3ccc(C)o3)C2c2ccc(OCc3ccccc3)cc2)no1` (centres undefined): 64.8% (active). Take `Cc1noc(NS(=O)(=O)c2ccc(NC(=O)c3oc4ccc(F)cc4c3C)cc2)c1C`: the inhibition is 71.9% (active). Next, `Cc1oc2cc([N+](=O)[O-])c(O)c([N+](=O)[O-])c2c1C(=O)c1ccc(Br)cc1`: 50.2% (active). Next, `COc1ccccc1/C=C/C=N/n1c(-c2ccc(Cl)cc2Cl)n[nH]c1=S`: 42.1% (active). Consider `Clc1ccccc1CSc1nnc(-c2ccco2)c(-c2ccco2)n1`, for which the inhibition was 59.9% (active). On to `Cc1ccc(CSc2nc(-c3ccccc3)c(C#N)c(=O)[nH]2)cc1`, for which the inhibition is 66.6% (active). Next, `CC(Oc1ccc2c(-c3ccccc3)cc(=O)oc2c1)C(=O)NC(Cc1c[nH]c2ccccc12)C(=O)O` (centres undefined): 62.4% (active); `Cc1ccc(Nc2nc(-c3ccc(O)cc3O)cs2)nc1`: 23.4% (inactive); `CCc1nnc(NS(=O)(=O)c2ccc(NC(=O)c3cccc(OC(F)(F)C(F)F)c3)cc2)s1`: 56.7% (active). The same measure for `Cc1cc(/C=N/Nc2ccc([N+](=O)[O-])cn2)c(C)n1-c1cccc(C(=O)O)c1`: 35% (active); for `CCN(CC)C(=O)CSC(Nc1cccc(F)c1)=C(C#N)C#N`: 38.4% (active); for `CC(=O)N(c1ccc2oc(=O)sc2c1)S(=O)(=O)c1ccc(C)cc1`: 5.58% (inactive). Regarding `Cc1cc(OC(C)C(=O)Nc2ccc(S(=O)(=O)Nc3onc(C)c3C)cc2)cc(C)c1Cl` (centres undefined), the inhibition is 62.4% (active). The same measure for `CCOC(=O)c1ccccc1N1C(=O)C2Sc3[nH]c(=O)sc3C(/C=C/c3ccccc3)C2C1=O` (centres undefined): 46.1% (active). Next, `N#Cc1c(NC(=O)C2CC(Cl)=CCC2C(=O)O)sc2c1CCCCC2` (centres undefined): 38% (active); `Cc1cc(NS(=O)(=O)c2ccc(NC(=O)CSc3nnc(-c4ccc(C(C)(C)C)cc4)n3Cc3ccco3)cc2)nc(C)n1`: 23.6% (inactive); `COc1ccc(Cl)cc1-n1c(=S)sc2c(=O)n(-c3ccc(F)cc3)c(SCC(=O)O)nc21`: 28.9% (inactive). The same measure for `COc1cc(/C=C2/C(=O)NN(c3cccc(Cl)c3)C2=O)cc(Br)c1O`: 24.5% (inactive). Regarding `CC1(C(=O)NS(=O)(=O)c2ccc3ccccc3c2)CCN1C(=O)C1(c2ccc(Cl)cc2)CCC1` (centres undefined), the inhibition is 72% (active). For `COCCNC(=O)Nc1ccc2nc(-c3ccco3)c(-c3ccco3)nc2c1`, the inhibition was 61.6% (active). The same measure for `C=CCn1c(=S)[nH]c2scc(-c3ccco3)c2c1=O`: 27.3% (inactive); for `O=C(Nc1ccc2c(c1)CCC2)c1cccc(S(=O)(=O)Nc2ccccc2Cl)c1`: 40% (active); for `NC(=O)c1c(Nc2nc3c(F)cccc3s2)sc2c1CCCC2`: 39.3% (active).

As for `Cc1ccc(S(=O)(=O)N2[C@@H](c3ccccc3F)C(C(=O)O)=CC[C@H]2c2ccc(Cl)cc2)cc1`, the inhibition was 64.8% (active). The same measure for `O=c1cc(CN2CCN(S(=O)(=O)/C=C/c3ccccc3)CC2)c2ccc(O)cc2o1`: 22.5% (inactive); for `COc1ccc(C(=O)Nc2cccc(/C=C(/CCC(=O)O)c3nc4ccccc4s3)c2)cc1`: 72.8% (active). `COc1ccc(S(=O)(=O)/N=C2\C=C(NS(=O)(=O)c3ccccc3)C(=O)c3ccccc32)cc1`: the inhibition is 85% (active).

For `CCOc1cc(C(=O)Nc2ccc(S(=O)(=O)Nc3cnc4ccccc4n3)cc2)cc(OCC)c1OCC`, the inhibition was 66.4% (active). Next, `C[C@H]([C@@H](O)[C@@H](O)[C@@H](C)C(C)(C)C)[C@H]1CC[C@H]2C3CC[C@H]4C[C@H](OS(=O)(=O)O)[C@@H](OS(=O)(=O)O)C[C@]4(C)[C@H]3CC[C@]12C` (some centres undefined): 87.8% (active); `COc1cc(C2CC(=O)N3CN(Cc4ccccc4)CSC3=C2C#N)ccc1OCc1ccccc1` (centres undefined): 25.8% (inactive).

Take `CCOc1ccc(-n2c(SCC(=O)Nc3cc(C(=O)O)ccc3Cl)nc3ccccc3c2=O)cc1`: the inhibition was 52.9% (active). The same measure for `O=S(=O)(Nc1ccc(O)c2ccccc12)c1ccc(OC(F)(F)F)cc1`: 52.9% (active); for `CC(=O)Nc1ccc(S(=O)(=O)N(CCc2ccccc2)CC(=O)N/N=C/c2ccc(C(=O)O)cc2)cc1`: 28.1% (inactive); for `Oc1c(Cl)cc(Cl)c(Cl)c1Cc1c(O)c(Cl)cc(Cl)c1Cl`: 91.4% (active). Next, `CCn1c(SCC(=O)Nc2ccc(S(=O)(=O)Nc3onc(C)c3C)cc2)nnc1-c1ccccc1`: 22% (inactive); `O=C(c1cccnc1)N(c1cc2sc(=O)oc2c2ccccc12)S(=O)(=O)c1ccccc1`: 57.6% (active). Next, `CCCc1ccc(OCC(=O)NNC(=S)NC(=O)c2ccco2)cc1`: 56.7% (active); `C=CCNc1nc(N)c(C(=C(C#N)C#N)c2ccccc2)s1`: 15.9% (inactive); `Cc1ccc(NC(=O)CSc2nc(CSc3ccc(C)cc3)cc(=O)[nH]2)cc1`: 53.5% (active).

With `Cc1ccc(S(=O)(=O)NCCC(c2ccccc2)c2ccccc2)cc1C(=O)O`, the inhibition is 28% (inactive). The same measure for `CC(Oc1ccc2ccccc2c1)C(=O)NNC(=S)NC(=O)c1ccco1` (centres undefined): 42.4% (active). Next, `N#CCC(=O)Nc1ccc(C(=O)OCC(=O)Nc2sc3c(c2C#N)CCCC3)cc1`: 33.2% (inactive); `COc1ccc(Cc2nnc(SCC(=O)Nc3ccc(C)c(Cl)c3)[nH]c2=O)cc1`: 62.5% (active).

A word on the inhibition: it is the percentage by which the read-out fell short of the control.
